# From article PMC7862700, “An all-to-all approach to the identification of sequence-specific readers for epigenetic DNA modifications on cytosine”
# Legend:
# Assay in all cases: DAPPL (digital affinity profiling via proximity ligation, sequencing); 10 mM Tris-HCl pH 7.5, 50 mM NaCl, 1 mM DTT, 4% glycerol, room temperature, 30 min; GST-TFs on glutathione beads, 16-mer random dsDNA library, 0.1% formaldehyde crosslink after washing; high values mean tight binding
# FEV = target: T1, FEV (Homo sapiens, UniProt Q99581 1-238); conditions: protein: recombinant; tags: N-terminal GST; dsDNA, one strand shown
# T1 sequence: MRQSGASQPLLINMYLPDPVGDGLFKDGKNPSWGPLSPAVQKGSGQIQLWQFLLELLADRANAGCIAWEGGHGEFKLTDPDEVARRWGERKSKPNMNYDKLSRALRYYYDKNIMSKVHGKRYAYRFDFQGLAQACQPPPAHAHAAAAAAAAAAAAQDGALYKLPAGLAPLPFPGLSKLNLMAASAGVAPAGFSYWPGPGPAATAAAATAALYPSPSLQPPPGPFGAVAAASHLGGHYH
# In short: (§1)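 The binding signal reported is, for every hexamer, its read frequency for a factor over its read frequency for the tag-only sample. Reads came from pools of yeast-expressed, GST-fused human transcription factors on glutathione beads, barcoded with DNA and mixed with that sample, which were incubated with 200 nmole of a random double-stranded 16-mer DNA library in Tris/NaCl/DTT/glycerol buffer at room temperature for 30 min. After washing, the pools were crosslinked with 0.1% formaldehyde, proximity-ligated with BsaI/T4 ligase for 1 h at 37 °C, PCR-amplified and sequenced on an Illumina NextSeq500.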
# ETV5 = ETV5 (Homo sapiens, UniProt P41161 1-510); conditions: protein: recombinant; tags: N-terminal GST; dsDNA, one strand shown
# In short: as §1
# HSF1 = HSF1 (Homo sapiens, UniProt Q00613 1-529); conditions: protein: recombinant; tags: N-terminal GST; chain copies: 3; dsDNA, one strand shown
# In short: as §1
# SPIC = target: T2, SPIC (Homo sapiens, UniProt Q8N5J4 1-248); conditions: protein: recombinant; tags: N-terminal GST; dsDNA, one strand shown
# T2 sequence: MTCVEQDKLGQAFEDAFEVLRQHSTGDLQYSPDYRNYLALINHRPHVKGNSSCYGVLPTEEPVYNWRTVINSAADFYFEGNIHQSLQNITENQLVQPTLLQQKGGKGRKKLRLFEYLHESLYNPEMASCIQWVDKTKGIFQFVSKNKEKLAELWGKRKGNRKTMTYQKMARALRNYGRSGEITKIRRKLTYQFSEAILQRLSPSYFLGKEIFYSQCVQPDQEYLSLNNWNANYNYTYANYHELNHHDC
# In short: as §1
# ELF4 = ELF4 (Homo sapiens, UniProt Q99607 1-663); conditions: protein: recombinant; tags: N-terminal GST; dsDNA, one strand shown
# In short: as §1
# ELK4 = target: T3, ELK4 (Homo sapiens, UniProt P28324-2 1-405); conditions: protein: recombinant; tags: N-terminal GST; dsDNA, one strand shown
# T3 sequence: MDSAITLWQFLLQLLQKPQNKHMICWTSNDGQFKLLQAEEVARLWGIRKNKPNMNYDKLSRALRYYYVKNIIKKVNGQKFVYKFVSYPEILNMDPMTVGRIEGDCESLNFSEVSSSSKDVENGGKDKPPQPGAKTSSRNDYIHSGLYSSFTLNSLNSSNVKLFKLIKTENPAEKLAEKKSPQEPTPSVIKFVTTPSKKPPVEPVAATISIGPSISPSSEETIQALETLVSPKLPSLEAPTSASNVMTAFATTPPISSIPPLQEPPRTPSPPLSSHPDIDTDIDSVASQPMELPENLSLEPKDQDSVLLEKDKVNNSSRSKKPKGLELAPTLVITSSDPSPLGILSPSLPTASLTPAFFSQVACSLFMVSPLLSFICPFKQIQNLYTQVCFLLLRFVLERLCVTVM
# In short: as §1
# ETV2 = target: T4, ETV2 (Homo sapiens, UniProt O00321 1-342); conditions: protein: recombinant; tags: N-terminal GST; dsDNA, one strand shown
# T4 sequence: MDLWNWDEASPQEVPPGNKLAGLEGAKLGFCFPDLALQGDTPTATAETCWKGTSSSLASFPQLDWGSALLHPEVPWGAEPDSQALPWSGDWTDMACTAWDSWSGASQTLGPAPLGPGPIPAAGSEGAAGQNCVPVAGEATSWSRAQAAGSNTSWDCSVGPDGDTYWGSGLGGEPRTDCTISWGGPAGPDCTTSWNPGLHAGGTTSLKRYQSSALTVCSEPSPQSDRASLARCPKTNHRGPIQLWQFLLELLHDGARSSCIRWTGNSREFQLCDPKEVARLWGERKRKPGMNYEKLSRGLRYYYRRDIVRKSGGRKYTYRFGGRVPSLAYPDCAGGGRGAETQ
# In short: as §1
# ELF3 = target: T5, ELF3 (Homo sapiens, UniProt P78545 1-371); conditions: protein: recombinant; tags: N-terminal GST; dsDNA, one strand shown
# T5 sequence: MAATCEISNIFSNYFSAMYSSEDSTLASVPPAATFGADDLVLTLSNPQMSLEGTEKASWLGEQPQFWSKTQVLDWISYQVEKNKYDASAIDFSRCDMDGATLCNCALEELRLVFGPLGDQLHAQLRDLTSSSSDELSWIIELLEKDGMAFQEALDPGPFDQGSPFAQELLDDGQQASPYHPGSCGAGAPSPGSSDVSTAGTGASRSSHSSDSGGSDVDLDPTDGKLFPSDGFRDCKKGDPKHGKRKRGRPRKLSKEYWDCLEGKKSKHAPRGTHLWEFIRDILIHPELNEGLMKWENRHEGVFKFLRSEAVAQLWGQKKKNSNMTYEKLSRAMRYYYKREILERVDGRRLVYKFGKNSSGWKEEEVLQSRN
# In short: as §1
# CRX = CRX (Homo sapiens, UniProt O43186 1-299); conditions: protein: recombinant; tags: N-terminal GST; dsDNA, one strand shown
# In short: as §1
# Sequence of ELF4 (Q99607 whole entry): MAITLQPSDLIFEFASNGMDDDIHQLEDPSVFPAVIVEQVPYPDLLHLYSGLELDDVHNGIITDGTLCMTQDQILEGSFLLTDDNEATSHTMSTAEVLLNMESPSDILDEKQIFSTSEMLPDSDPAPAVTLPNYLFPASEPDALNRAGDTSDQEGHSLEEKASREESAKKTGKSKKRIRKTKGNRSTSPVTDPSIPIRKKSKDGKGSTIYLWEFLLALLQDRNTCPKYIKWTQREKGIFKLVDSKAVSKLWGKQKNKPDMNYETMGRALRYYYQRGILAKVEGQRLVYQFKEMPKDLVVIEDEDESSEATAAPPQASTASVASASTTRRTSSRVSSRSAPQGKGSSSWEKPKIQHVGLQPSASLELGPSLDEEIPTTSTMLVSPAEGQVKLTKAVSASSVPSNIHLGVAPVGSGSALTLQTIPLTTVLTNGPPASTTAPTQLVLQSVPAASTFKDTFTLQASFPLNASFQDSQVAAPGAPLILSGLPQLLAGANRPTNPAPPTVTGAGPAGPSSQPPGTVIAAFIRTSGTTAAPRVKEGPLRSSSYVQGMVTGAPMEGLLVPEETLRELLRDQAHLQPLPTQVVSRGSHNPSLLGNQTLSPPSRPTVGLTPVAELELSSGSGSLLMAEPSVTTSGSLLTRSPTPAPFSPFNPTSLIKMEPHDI
# Sequence of HSF1 (Q00613 whole entry): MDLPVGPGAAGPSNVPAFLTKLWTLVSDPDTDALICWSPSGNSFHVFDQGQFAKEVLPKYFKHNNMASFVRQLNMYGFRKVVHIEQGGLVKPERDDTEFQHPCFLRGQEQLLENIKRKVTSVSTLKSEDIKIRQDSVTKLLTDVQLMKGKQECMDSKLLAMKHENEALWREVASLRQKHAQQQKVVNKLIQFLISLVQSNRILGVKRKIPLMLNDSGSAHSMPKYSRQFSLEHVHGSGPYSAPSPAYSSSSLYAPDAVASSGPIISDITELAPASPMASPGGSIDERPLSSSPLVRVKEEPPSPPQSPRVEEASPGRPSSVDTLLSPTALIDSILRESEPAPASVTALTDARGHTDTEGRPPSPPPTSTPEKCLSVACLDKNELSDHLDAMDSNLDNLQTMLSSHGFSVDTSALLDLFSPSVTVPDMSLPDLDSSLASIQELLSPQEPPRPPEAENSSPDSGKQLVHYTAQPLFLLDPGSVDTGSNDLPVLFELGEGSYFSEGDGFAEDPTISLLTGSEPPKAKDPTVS
# Sequence of CRX (O43186 whole entry): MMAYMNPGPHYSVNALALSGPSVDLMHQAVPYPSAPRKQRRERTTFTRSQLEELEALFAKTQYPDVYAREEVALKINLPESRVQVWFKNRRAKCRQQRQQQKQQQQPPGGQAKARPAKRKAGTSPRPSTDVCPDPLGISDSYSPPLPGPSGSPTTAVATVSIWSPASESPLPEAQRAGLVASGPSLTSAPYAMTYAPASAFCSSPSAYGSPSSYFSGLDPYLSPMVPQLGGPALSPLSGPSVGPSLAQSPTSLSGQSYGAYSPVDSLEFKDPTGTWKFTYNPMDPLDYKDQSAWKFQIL
# Sequence of ETV5 (P41161 whole entry): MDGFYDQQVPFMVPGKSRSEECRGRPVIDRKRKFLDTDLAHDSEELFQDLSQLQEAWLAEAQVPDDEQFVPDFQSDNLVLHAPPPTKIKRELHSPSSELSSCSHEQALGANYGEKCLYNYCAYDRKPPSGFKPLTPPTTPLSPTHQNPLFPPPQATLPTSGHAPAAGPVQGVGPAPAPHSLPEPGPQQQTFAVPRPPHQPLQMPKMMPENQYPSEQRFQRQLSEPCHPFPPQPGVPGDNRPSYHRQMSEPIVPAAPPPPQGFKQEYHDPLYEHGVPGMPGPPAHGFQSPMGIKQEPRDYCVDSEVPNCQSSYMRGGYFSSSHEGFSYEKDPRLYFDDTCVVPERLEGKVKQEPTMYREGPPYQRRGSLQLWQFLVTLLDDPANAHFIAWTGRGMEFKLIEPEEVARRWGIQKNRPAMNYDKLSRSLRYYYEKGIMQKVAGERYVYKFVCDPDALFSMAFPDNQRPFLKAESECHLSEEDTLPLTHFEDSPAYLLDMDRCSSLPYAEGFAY
sequence,measurement,setting,value
AGCTTA,binding signal,FEV,"1.06 fold enrichment (6-mer frequency, TF over GST control)"
same,binding signal,ETV5,"1.07 fold enrichment (6-mer frequency, TF over GST control)"
same,binding signal,HSF1,"1.94 fold enrichment (6-mer frequency, TF over GST control)"
same,binding signal,SPIC,"1.12 fold enrichment (6-mer frequency, TF over GST control)"
same,binding signal,ELF4,"1.11 fold enrichment (6-mer frequency, TF over GST control)"
same,binding signal,ELK4,"1.08 fold enrichment (6-mer frequency, TF over GST control)"
same,binding signal,ETV2,"1.14 fold enrichment (6-mer frequency, TF over GST control)"
same,binding signal,ELF3,"1.23 fold enrichment (6-mer frequency, TF over GST control)"
same,binding signal,CRX,"3.13 fold enrichment (6-mer frequency, TF over GST control)"
